GPT2 inh – Primary qHTS assay for inhibitors of Glutamate pyruvate transaminase 2 (GPT2); 0.25% of 100,000 active; Alanine aminotransferase 2 (Homo sapiens), Q8TD30; Recombinant GPT2, coupled pyruvate oxidase/HRP Amplex Red fluorescence; Potency, µM (titrated, usually from 57.7 µM), for inactives: top-dose activity change, negative = inhibition, usual class: inhibitors; also: potency is read from the fitted curve at half-maximal effect; nearly all actives have a fitted effect of over 60% in size
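Recombinant GPT2 (10ng/uL) with 250uM a-KG and 2mM L-alanine, 30 min at room temperature, in HEPES pH 7.5 buffer. Pyruvate detected by pyruvate oxidase/HRP/Amplex Red fluorescence after 30 min in the dark; AOA (50uM) as positive control.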
SNCA viab count – GF-AFC viability counterscreen for inhibitors of alpha-synuclein gene (SNCA) expression; Potency, µM (top dose mostly 57.1 µM), for the others: top-dose activity change, negative = cytotoxicity, hits mostly cytotoxic; 0.12% of 150,000 active; HEK-293-SNCA-luc viability, GF-AFC fluorescence, 24 h;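 also: potency is read from the fitted curve at half-maximal effect; 0% = DMSO-treated cells and -100% = medium-only wells without cells; nearly all actives have a fitted effect of over 30% in size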
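Cytotoxicity counterscreen: after 24 h compound treatment of genome-edited SNCA-luciferase HEK-293 cells, live-cell protease substrate GF-AFC read by fluorescence after 30 min; activity scaled between DMSO (0%) and medium-only (-100%), curves Hill-fitted.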
SNCA expr inhib – Primary qHTS assay for inhibitors of alpha-synuclein gene (SNCA) expression. HEK-293 SNCA-luciferase knock-in, luminescence, 24 h. Potency, µM (series often up to 57.2 µM), for inactives: top-dose activity change, negative = inhibition, hits mostly inhibitors. 0.17% of 140,000 active. AID 1671194, 2021;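 also: potency is read from the fitted curve at half-maximal effect; plate controls were DMSO cells for no effect and cell-free wells for full effect; nearly all actives have a fitted effect of over 45% in size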
IP6K1 inh – Primary qHTS assay for small molecule inhibitors of Inositol hexaphosphate kinase 1 (IP6K1). activity change, % (series mostly up to about 58 µM). AID 1645851, 2021. IP6K1 kinase, ADP-Glo luminescence, 2 h; stronger effect = lower value. Inositol hexakisphosphate kinase 1 (Homo sapiens), Q92551. 0.81% of 140,000 active; in the data active = activity change below about -25%
Target sequence (Q92551 whole entry, looked up): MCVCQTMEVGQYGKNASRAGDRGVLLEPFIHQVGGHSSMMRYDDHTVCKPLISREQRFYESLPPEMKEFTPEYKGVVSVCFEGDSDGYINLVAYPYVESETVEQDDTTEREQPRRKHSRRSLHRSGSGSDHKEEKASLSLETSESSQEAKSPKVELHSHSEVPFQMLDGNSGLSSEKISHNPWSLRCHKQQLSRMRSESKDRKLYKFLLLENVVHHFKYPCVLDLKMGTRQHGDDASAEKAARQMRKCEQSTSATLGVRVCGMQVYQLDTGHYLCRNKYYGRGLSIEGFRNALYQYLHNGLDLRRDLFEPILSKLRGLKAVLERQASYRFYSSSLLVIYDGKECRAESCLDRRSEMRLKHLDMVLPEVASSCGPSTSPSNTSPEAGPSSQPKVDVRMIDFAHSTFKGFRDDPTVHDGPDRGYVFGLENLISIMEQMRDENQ
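ADP-Glo luminescence measures ADP made by human IP6K1 during a 2 h RT reaction with ATP/IP6 (mix at 1.3 mM/130 uM); top library doses 57.5 and 19.1 uM final.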
IP6K1 conf – Confirmatory qHTS assay for small molecule inhibitors of Inositol hexaphosphate kinase 1 (IP6K1); recombinant IP6K1 kinase, ADP-Glo luminescence, 2 h; AID 1645852, 2021; shares compounds with IP6K1 inh; 13% of 1,200 active; Potency, µM (top dose mostly 49 µM), for the others: at the highest dose activity change, negative = inhibition, hits mostly inhibitors; also: potency is read from the fitted curve at half-maximal effect; nearly all actives have a fitted effect of over 65% in size
* hit, by the source's call; i = inactive; ? = inconclusive; · = not tested or not shown; [ ] = dose if it differs, or a comment. Shown are actives, neighbours in structure and some others; about 1% of the full set was active somewhere. Unless noted, calls follow the shape of the dose curve; as a rule, active = well fitted curve in the direction sought with a large enough effect; inconclusive = small, poorly fitted or top-dose-only effect, or another doubt; inactive = no such curve, though single readings can be large; an effect the other way counts as inactive or inconclusive. Unless noted, % is scaled to controls: 0 for no effect and ±100 for the full control effect.

SMILES	GPT2 inh	SNCA viab count	SNCA expr inhib	IP6K1 inh	IP6K1 conf
Cc1cc(-c2cnc3[nH]cc(CC(N)=O)c3c2)ccn1	1%[88.5 µM]	12%[87.6 µM]	12%[87.6 µM]	-7	·
Cn1nc(C2CCCC2)cc1NC(=O)c1ccccc1F	i	6%[87.6 µM]	87%[87.6 µM]	-1	·
CCOC(=O)c1cc2c(=O)n3ccccc3nc2n(Cc2ccco2)c1=NC(=O)c1cccc(C)c1	·	?	-24%	-36*	?
CCCc1nnc(NC(=O)c2nc(S(=O)(=O)Cc3ccc(C)cc3)ncc2Cl)s1	·	28µM*	5µM*	-33*	?
Cc1nnc(N2C(=O)c3oc4ccccc4c(=O)c3C2c2ccc(Cl)cc2)s1 (stereo unspecified)	·	-5%	-12%	-4	·
COC(=O)N(C)Cc1cccc(N2CCN([S+](=O)([O-])c3c(Cl)cccc3Cl)CC2)c1	·	·	·	6	·
CC(c1ccc(-c2cc(N)ncn2)cc1)N1CCCCC1 (stereo unspecified)	-1%	7%	-15%	12	-2%
CCOC(=O)C1CCCN(C(=O)c2ccc3c(c2)sc2nc(-c4cccc(OC)c4)cn23)C1 (stereo unspecified)	·	1%	42%	-31*	3%
CN(c1cc(=O)c2ccnc(-c3cccc(C(F)(F)F)c3)c2o1)C1CCOCC1	i	0%[87.6 µM]	7%[87.6 µM]	-34*	?
CC(C)C(=O)c1cc2c(cc1NC(=O)c1ccccc1F)OCCO2	·	13%	-10%	-28*	-17%
NC(=O)Cc1c[nH]c2ncc(-c3cccc(F)c3)cc12	-11%[88.5 µM]	1%[87.6 µM]	0%[87.6 µM]	-35*	?
CCN1CC(C(=O)N2CCCC(c3ccccc3)(c3ccccc3)C2)CC1=O (stereo unspecified)	-3%[11.5 µM]	-6%	-3%	-34*	-12%
COc1ccc(OC)c(CNS(=O)(=O)c2cc(-c3onc(C)c3C)ccc2C)c1	·	3%	7%	-46*	33%
CCCCCCCCCCCCCCCCC(C(=O)O)C(O)(CC(=O)O)C(=O)O (stereo unspecified)	?	-8%[23.9 µM]	31%[25.6 µM]	-78*	23µM*
CCOC(=O)c1cnc2ccc(Cl)cc2c1Nc1ccc(N2CCOCC2)cc1	·	-6%	-26%	-25*	-13%
CCc1nc2ccc(C(=O)NCc3ccc(N(C)C)cc3)cc2nc1CC	·	-1%	12%	-26*	-16%
COc1ncccc1-c1cnc2[nH]cc(CC(N)=O)c2c1	4%[88.5 µM]	2%[87.6 µM]	69%[87.6 µM]	-29*	?
CCCCCCCCOc1ccccc1C(=O)Nc1ccc(C(=O)OCC[N+](C)(CC)CC)cc1	1%	?	9%[25.6 µM]	-37*	?
COc1cc(CN2CCN(S(=O)(=O)c3ccc(F)cc3)CC2)cc(OC)c1OC	·	-12%	-4%	-34*	2%
Cc1ccccc1-c1nc(NCc2cccs2)c2ccccc2n1	·	-27%	-19%	·	-2%
CCOc1ccc(-c2cnc(NCc3ccc(OC)cc3OC)n2C)cc1	·	-6%	-5%	-25*	-12%
O=C(Nc1ccc(Cl)cc1)N1CCCN(c2ccc3nnc(-c4ccccc4)n3n2)CC1	·	·	·	9	·
CCOC(=O)c1ccc(NC(=O)CC2C(=O)N(c3ccc(F)cc3)C(=O)N2Cc2ccc(C)cc2)cc1 (stereo unspecified)	·	-19%	?	-29*	?
O=C(CSc1nc2cc3ccccc3cc2[nH]1)Nc1cccc(C(F)(F)F)c1	·	-13%	60%	-30*	-15%
Cc1ccc(C(Nc2ccccn2)c2ccc3cccnc3c2O)cc1 (stereo unspecified)	·	-19%	?	-10	·
SMILES	GPT2 inh	SNCA viab count	SNCA expr inhib	IP6K1 inh	IP6K1 conf
COc1ccc(C(=O)NC2CCN(Cc3ccc(-c4cc(F)ccc4OC)cc3)C2)cc1 (stereo unspecified)	·	·	·	-8	·
CCOC(=O)c1cnc2ccc(-c3cncc(NS(=O)(=O)c4ccccc4)c3)cn12	i	-7%	·	-10	?
Cc1ccc(Nc2ncnc3c2nc2n3CCCC2)cc1F	·	1%	197%	-15	·
CC(=O)c1ccc(NC(=O)CSc2nnc(N)s2)cc1	·	-3%	145%	-31*	-16%
CN(c1cc(=O)c2ccnc(N3CCOCC3)c2o1)C1CCOCC1	i	-6%[87.6 µM]	-1%[87.6 µM]	-17	·
O=C(NCc1cccc(F)c1)C1CN(C2CCCC2)C(=O)N1 (stereo unspecified)	i	2%[12.5 µM]	15%[87.6 µM]	-7	·
O=C(C1CCCN1C(=O)Cc1ccc(F)cc1)N1CCC(N2Cc3cccn3C2=O)CC1 (stereo unspecified)	5%	-11%	-10%	14	·
O=C(Nc1ccc(Cl)cc1)N1CCCC(C(=O)N2CCC(c3ccccc3)CC2)C1 (stereo unspecified)	-6%	-1%	17%	2	·
C=CCOc1c(OC)ccc2c1CN(Cc1ccco1)C(=O)CCN2CC(O)COCc1ccco1 (stereo unspecified)	·	·	·	-6	·
Cn1ncc2c(C(=O)N3CCOCC3)cc(-c3ccc(Cl)cc3)nc21	0%	-5%	-12%	-8	·
Cn1nnnc1Sc1ncnc2scc(-c3ccc(Cl)cc3)c12	·	·	·	·	1%
N[C@H]1CCN2C(=O)c3cc(-c4ccc5c(c4)OCO5)ccc3NC(=O)[C@H]12	-2%[88.5 µM]	-13%[87.6 µM]	8%[87.6 µM]	-30*	-23%
COCCc1noc(-c2ccccc2OC2CN(C(=O)CC(C)C)C2)n1	i	3%	13%	-5	·
Cn1nnnc1Sc1ncnc2scc(Br)c12	·	·	·	·	-15%
O=C(Cc1ccc(N(Cc2ccccc2)C(=O)c2ccco2)cc1)NCCc1ccccc1	i	?	27%	-11	·
Cc1c(O)nc(SCC(=O)Nc2ccc(Cl)cc2Cl)n(-c2ccc(F)cc2)c1=O	·	16%	-3%	-27*	?
Cc1ccc([N+](=O)[O-])cc1S(=O)(=O)N1CCn2cccc2C1c1ccccc1F (stereo unspecified)	·	-2%	22%	-26*	-20%
O=C(NC1CCN(c2cc(-c3ccc(F)cc3)[nH]n2)C1)c1c[nH]c2ccccc12 (stereo unspecified)	?	?	?	0	·
CCC(=O)c1cc2c(cc1NC(=O)c1ccccc1F)OCCO2	·	1%	12%	19	·
Clc1ccccc1-c1nc(-c2ccncc2)no1	1%	-14%[23.9 µM]	193%[25.6 µM]	-25*	?
CN1CCN(c2cc(=O)c3ccnc(-c4ccc(Cl)cc4)c3o2)CC1	-13%[88.5 µM]	-5%[87.6 µM]	6%[87.6 µM]	-32*	?
Cc1cccc(N2Cc3c(NC4CCCC4)ncnc3N(C)CC2=O)c1	i	2%	10%	2	·
O=C(Nc1ccccc1)c1nc2c(o1)CCN(Cc1ccc(O)cc1)CC2	1%[88.5 µM]	-2%[87.6 µM]	-22%[87.6 µM]	17	·
